Data on 38 compounds can be found in PubChem BioAssay (NCI).

Molecules are shown by their SMILES. Compounds without any hit were thinned out: in the full panel of roughly 83,000, 20% have a hit.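 Compound tested at a single concentration for 48 hours in 96-well plates; a percent growth value below 10 was scored as active.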 Values without a mark were called inactive. The source made the active and inactive calls.

This assay relates to MDA-MB-231 breast. Description: NCI-60 one-dose screen, 48 h (100 = growth as untreated, 0 = no growth, -100 = all killed). To be noted: 10 µM unless noted.
Turning to `O=C(/C=C/c1ccc(Cl)cc1)c1ccc(NC(=O)N2CCN(c3cc4c(cc3F)c(=O)c(C(=O)O)cn4C3CC3)CC2)cc1`, the growth was 93%. To `O=C(/C=C(/C=C/c1csc2ccccc12)OB(F)F)/C=C/c1csc2ccccc12` belongs 2.45% (active).

With `CN1CCN(C(=O)[C@]23CCC(C)(C)C[C@H]2C2=CC[C@@H]4[C@@]5(C)C/C(=C/c6cccnc6)C(=O)C(C)(C)[C@@H]5CC[C@@]4(C)[C@]2(C)CC3)CC1`, the growth was 59.8%. To `CC1=CCC(OC(=O)C(C)(O)CCC(O)(C(=O)OC2(C)C=CC(O)(C(C)C)CC2)C(C)C)(C(C)C)CC1` (stereo not drawn) belongs 100%; to `NC1=NN=C(N)C1=Cc1cc2ccccc2n2nnnc12`, 95.5%; to `COc1ccc(NC(N)=NCCCOc2ccc(F)cc2)cc1`, 93.8%.

`O=C1c2ccc3c4c(ccc(c24)C(=O)N1CCCNCc1ccccc1)C(=O)N(CCCNCc1ccccc1)C3=O`: the growth is -8.41% (active).

For `O=C(NCCNc1nccc(-c2c(-c3cccc(F)c3)nc3sccn23)n1)c1ccc(Cl)cc1`, the growth was 65.5%. With `C=C1C(=O)O[C@H]2[C@H]1CC/C(COC(=O)NCCc1c[nH]c3ccc(OC)cc13)=C\CC[C@@]1(C)O[C@@H]21` the figure was 39.1%; with `COc1cc(CC(=O)c2ccc(O)c(OC)c2)ccc1O`, 88.6%. With `CCN(CC)c1ccc(/C=N/NC(=O)CSc2nc3ccccc3c(=O)n2CCc2ccc(S(N)(=O)=O)cc2)c(O)c1` the figure was 26%; with `Cc1ccc(-n2c3c(c(-c4ccccc4)c2-c2ccccc2)C2=NCCN2C=N3)cc1`, 80.5%; with `CN1CCN(C(=O)[C@]23CCC(C)(C)C[C@H]2C2=CC[C@@H]4[C@@]5(C)C/C(=C/c6ccncc6)C(=O)C(C)(C)[C@@H]5CC[C@@]4(C)[C@]2(C)CC3)CC1`, 64.2%.

As to `C=C(C)[C@@H]1CC[C@]2(C(=O)N3CCN(C)CC3)CC[C@]3(C)[C@H](CC[C@@H]4[C@@]5(C)C/C(=C/c6cccnc6)C(=O)C(C)(C)[C@@H]5CC[C@]43C)[C@@H]12`, the growth was 74.9%. With `N/C(=N\C(N)=N\c1nc2ccccc2s1)c1cccc(Cl)c1` the figure was 73.7%. On to `CCOC(=O)Nc1ccc(-c2ccc3c(c2)NC(=O)/C3=C\c2ccc[nH]2)cc1`, for which the growth was 69.3%. Consider `CCNC(=O)Oc1ccc(/C(=C(\C)c2ccccc2)c2ccc(OCCN(CC)CC)cc2)cc1`, for which the growth was 87.2%. To `CCOC(=O)/C(C#N)=C1/NNC(=Nc2cccnc2)S1` belongs 98.8%; to `COc1cccc(-c2nc3occn3c2-c2ccnc(NCCCNS(=O)(=O)c3ccc(C(F)(F)F)cc3)n2)c1`, 90.1%; to `CC(=O)Nc1ccc(-n2cnc3cc(-c4ccc(OCCN5CCCCC5)cc4)ccc32)cc1`, 76.1%.

For the compound `Cn1ccnc1C(=O)/C=C/c1ccc(CC(=O)Nc2ccc(Cl)cc2)cc1`, the growth was 7.75% (active). To `C=CCN1C(=O)/C(=C/C(=O)OC)S/C1=N\NC(=O)c1cc2ccc1/C=C\c1ccc(cc1)/C=C\2` belongs 97.7%; to `COc1ccc(/C=C(\C#N)n2nc3cccc(F)c3n2)cc1`, 112%. To `N/C(=N\C(N)=N\c1nc2ccccc2s1)c1cnccn1` belongs 58.1%; to `Cc1c(C(=O)NCCC(=O)NO)sc2ncnc(Nc3ccc(NC(=O)Nc4cccc(C(F)(F)F)c4)cc3)c12`, 105%. With `O=C(Nc1ccc(-c2ccc3c(c2)NC(=O)/C3=C\c2ccc[nH]2)cc1)NC1CC1` the figure was 101%.

As to `S=c1cc(S)c2cc(Br)ccc2[nH]1`, the growth is 81.5%. With `CCCCOc1ccc(/C=N/Nc2cc(C)nc3ccc(Br)cc23)cc1` the figure was 48.5%. With `N/C(=N\C(N)=N\c1nc2ccccc2s1)c1ccnc(Br)c1` the figure was 51.7%; with `COc1cc(NC(C)CCCNC(=O)CCC(=O)NCCCNCCCCCCCCNCCCNC(=O)CCC(=O)NCCCC(C)Nc2cc(OC)cc3cccnc23)c2ncccc2c1` (stereo not drawn), 44%; with `COc1cc2nc(-c3ccc(C(F)(F)F)cc3)cc(OCCCN3CCOCC3)c2cc1OC`, 22.1%.

In the case of `O=C(Cn1c[n+](CC(=O)c2ccc(-c3ccccc3)cc2)c2ccccc21)Nc1cccc2cccnc12`, the growth was -7.75% (active).

For `CC(Oc1ccc(C(=O)O)cc1C(F)(F)F)c1ccc(Oc2ccccc2)cn1` (stereo not drawn), the growth is 101%. With `O=C(Nc1ccc(F)cc1)Nc1ccc(NC(=O)c2cc(Cl)nc3ccccc23)cc1`, the growth is 45.9%. On to `O=C(CCN1CCCC1)Nc1ccc2c(Nc3ccc(F)cc3)c3ccccc3nc2c1`, for which the growth is -17.2% (active). To `CC(Sc1nc2ccccc2c(=O)n1CCc1ccc(S(N)(=O)=O)cc1)C(=O)Nc1ccc(Cl)cc1` (stereo not drawn) belongs 82.6%. Turning to `O=C(N/N=C/c1cc2ccccc2n2nnnc12)Nc1ccccc1`, the growth is 105%. For `CC1(C)CC(=O)C2=C(C1)N(c1ccc(F)cc1F)C(N)=C(C#N)C2c1cc(Br)ccc1F` (stereo not drawn), the growth is 96.4%.
